# About 79,000 compounds went through this panel and 15% of them were active in at least one assay; those are over-represented in the sample as a whole. Unmarked numbers belong to inactive results. Activity calls are given as the source filed them. No stated cut-off is given here; in the data, active means growth inhibition above about 70%; inactive means the rest. Where a SMILES comes first, the peptide text is derived from it. [ ]: non-standard residue; d: D form. The star is where a group is joined. ξ: configuration not given here. Cbz = O=C(OCc1ccccc1)*; ξP = O=C(O)C1CCCN1
# How the values were obtained:
# [1] = NCI Yeast Anticancer Drug Screen. Data for the rad50 strain (AID 155);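 further: 0% = growth of vehicle-only cultures of the same strain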; conditions: S. cerevisiae rad50 strain growth inhibition; at 50.0 µM; stronger effect = higher value
# Outline: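 Inhibition values express reduced yeast growth in compound-treated cultures relative to vehicle-treated controls.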
# [2] = NCI Yeast Anticancer Drug Screen. Data for the mec2-1 strain (AID 157); conditions: S. cerevisiae mec2-1 strain, at 50.0 µM, stronger effect = higher value
# Outline: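 Using mec2-1 yeast: add compound, measure growth, express inhibition versus vehicle-treated cultures.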
# [3] = NCI Yeast Anticancer Drug Screen. Data for the sgs1 mgt1 strain (AID 161);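 further: 0% = growth of cultures given vehicle only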; conditions: S. cerevisiae sgs1 mgt1 strain, at 50.0 µM, stronger effect = higher value
# Outline: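 Percent growth inhibition was derived by comparing compound-exposed mutant yeast with vehicle-exposed cultures. The strain carries alterations in DNA damage repair.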
# [4] = NCI Yeast Anticancer Drug Screen. Data for the cln2 rad14 strain (AID 165);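 further: 0% = growth equal to vehicle treated cultures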; conditions: S. cerevisiae cln2 rad14 strain, at 50.0 µM, stronger effect = higher value
# Outline: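 Yeast strain cln2 rad14, bearing defects in cell cycle control and DNA repair, serves as the test system; values reflect growth inhibition compared with vehicle.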
# [5] = NCI Yeast Anticancer Drug Screen. Data for the bub3 strain (AID 167); conditions: S. cerevisiae bub3 mutant strain, at 50.0 µM, stronger effect = higher value
# Outline: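 Steps: expose the mutant yeast strain to compound; grow alongside vehicle-treated cultures; measure growth; express inhibition against the vehicle cultures.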
# [6] = NCI Yeast Anticancer Drug Screen. Data for the mlh1 rad18 strain (AID 175); conditions: S. cerevisiae mlh1 rad18 strain growth inhibition; at 50.0 µM; stronger effect = higher value
# Outline: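 Steps: expose repair-defective yeast to compound; measure growth; express inhibition against vehicle-treated controls.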
Compound,growth inhibition [1],growth inhibition [2],growth inhibition [3],growth inhibition [4],growth inhibition [5],growth inhibition [6]
CCOCCOCCOC(=O)C(C)O (stereo unspecified),14.7%,7.1%,2.25%,6.55%,-18.6%,-3.4%
CC(=O)c1ccc(O)c(C)c1,-9.3%,-8.9%,-6.55%,5.5%,-8.1%,-0.2%
O=S1(=O)C=Cc2ccccc2CC1,-4.15%,-12.2%,-22.4%,-10.8%,0.9%,-27.8%
O=C(CNC(=O)OCc1ccccc1)NCC(=O)N1CCCC1C(=O)O (stereo not drawn) (Cbz-Gly-Gly-[ξP]-OH),-1.6%,1.15%,-4.45%,0.25%,-3.65%,-23.6%
C=CC1=C(C)C2=NC1=CC1=NC(=CC3=C(C)C4=C(O)[C@H](C(=O)OC)C(=C5NC(=C2)[C@@H](C)[C@@H]5CCC(=O)O)C4=N3)C(CC)=C1C,1.65%,8.1%,31.2%,28.1%,21.1%,5.9%
COc1ccc2c(c1)OCc1c-2oc2ccccc2c1=O,-24.8%,-4.55%,-10.9%,-25.4%,-3.95%,-5.3%
COc1ccc(N2CCN(CC(O)COc3ccc(C(=O)Cc4ccccc4)cc3)CC2)cc1 (stereo unspecified),96.4% (active),96.8% (active),99% (active),86.6% (active),91% (active),96.7% (active)
Cc1cccc(N=Nc2ccc(O)c(CN(C)C)c2)c1,-17%,8.9%,-0.35%,-5.5%,29.1%,20.2%
CCc1cccc(C(C)CC)c1N=C(NC(=O)c1ccccc1C(=O)NC(=Nc1c(CC)cccc1C(C)CC)SC)SC (stereo unspecified),-0.7%,-3.15%,5.3%,6.3%,15.1%,-5.15%
COc1ccc(NC2=CC(=O)c3ccccc3C2=O)cc1,0.4%,5.55%,4.1%,-35%,18.2%,-7.1%
CSc1ccc(OC(=O)Nc2ccc(Cl)c(Cl)c2)cc1C,95.3% (active),96.5% (active),96.9% (active),95% (active),94.7% (active),95.1% (active)
CC(C)c1ccccc1[S+]1OC(C)(C)c2ccccc21 (stereo unspecified),-4.9%,21.9%,6.95%,9.45%,-1.5%,-38.7%
COc1cc(/C=C/C=C2\CC(C)C/C(=C\C=C\c3ccc(O)c(OC)c3)C2=O)ccc1O (stereo unspecified),9%,8.3%,6.05%,18.2%,0.85%,8.2%
Nc1nc(N)c(-c2ccc(Cl)cc2)c(CNc2cccc([N+](=O)[O-])c2)n1,90.9% (active),91.3% (active),97.7% (active),95% (active),98.1% (active),99.2% (active)
CCCCn1c(-c2ccccc2)cs/c1=N\NC(=O)Cn1c(C)nc2ccccc21,-30.8%,-8.3%,-8.4%,18.9%,-3.25%,-16.8%
O=C(COc1cc(Cl)c(Cl)cc1Cl)Nc1c(Cl)cc(Cl)cc1Cl,2.5%,5.8%,-2.75%,-18.6%,-2.15%,22.7%
C#CC[N+](CC)(CC)CC,2.6%,-11.9%,-11.3%,-84%,-3.3%,-13.2%
Cc1[nH]c2ccccc2c1C1=CC(=O)c2ccccc2C1=O,8.55%,18%,21.6%,2.6%,-1%,13.8%
O=NN(CCCl)C(=O)NCCc1cccc[n+]1[O-],2.6%,14.3%,-14.1%,-5.75%,-2.45%,-57.6%
c1ccc2c3[n+](ccc2c1)CCC[n+]1ccc2ccccc2c1-3,75.1% (active),38%,85% (active),60%,18.3%,79% (active)
CNC(=O)OCc1c(COC(=O)NC)c(-c2ccsc2)n2c1CCC2,17.5%,13.6%,37.1%,-5.6%,-22.4%,8.25%

Compound,growth inhibition [1],growth inhibition [2],growth inhibition [3],growth inhibition [4],growth inhibition [5],growth inhibition [6]
COc1ccc(C(=O)/C=C/c2cccc3ccccc23)cc1,15.4%,25.7%,30.9%,-3.85%,33%,16.6%
CC1CCN(C(=S)[S-])CC1.CC1CCN(C(=S)[S-])CC1.[Zn],58.9%,9.05%,54.2%,34.2%,5.85%,32.9%
CCc1ccc(C(=O)O)cc1S(=O)(=O)Cl,7.2%,13.4%,-12.6%,-9.4%,2.55%,1.45%
O=C1Nc2c(Cl)cc(Cl)cc2C1=O,7.9%,45.1%,37.7%,-2.75%,38%,91.8% (active)
CCOc1nc(-c2ccccc2)cc(-c2ccc(N3CCOCC3)cc2)c1C#N,19%,9.55%,-7.4%,-11.6%,-4.5%,27.5%
CCN(CC)C(=O)c1ccccc1,7.75%,8.6%,-10.3%,-2.65%,-24.6%,10.3%
NC(N)=NNC(=O)C(=O)O,-4.5%,-7.9%,3.85%,-19.5%,-7.6%,7.9%
OC1CCC2=C(C1)C1CCC2C1 (stereo unspecified),9.05%,-10.7%,-11.8%,-18.4%,-12%,15.8%
CCCC[Si](C)(C)CCCC,-6.35%,-5.95%,-24.9%,-11.2%,-2.1%,-5.3%
Nc1cccc(/C=C/c2ccc([N+](=O)[O-])cc2)c1,-2.3%,24.6%,54.7%,-12.4%,30%,39.5%
NC(=O)CCC(Nc1c2ccccc2nc2ccccc12)C(=O)O (stereo unspecified),23.1%,3.85%,15.7%,28.6%,1.4%,48.2%
COc1ccc(-c2nnc(N)o2)cc1OC,-34%,-10.3%,-16.1%,6.35%,-13.9%,-24.9%
CCCCSc1nc2ccccc2c(=O)[nH]1,-10.7%,-13%,-4.6%,13.3%,9.3%,3.1%
O=C1CC(C(=O)O)C(C(Cl)(Cl)Cl)O1 (stereo unspecified),-18.9%,-26.4%,1.8%,-22.7%,-6.7%,-1.2%
Cc1ccc(S(=O)(=O)NC2(C=O)CCCC3CCCCC32)cc1 (stereo unspecified),33%,6%,-5.45%,-9.15%,0%,20.6%
COc1ccc(C(C)=O)cc1CCCO,-1.55%,5.85%,0.4%,30.6%,13%,20.6%
CCCCCCCCCCCCCCCc1c(NC(C)(CC(C)(C)O)[P+](=O)O)c(=O)n(C)n1C (stereo unspecified),-52.2%,-31.1%,-30.9%,-25.2%,-33.8%,-33.4%
CCOC(=O)C(=O)Cc1cnccn1,-25.2%,-12.7%,-11.8%,-0.9%,-17.8%,-2.65%
CC(Cl)(CCC(Cl)C(C)(C)Cl)C(=O)CBr (stereo unspecified),89% (active),92.7% (active),92.8% (active),91.3% (active),92.3% (active),93.2% (active)
O=C(c1ccc(Cl)cc1)c1ccc(OCCSCCCCCCCCCCSCCOc2ccc(C(=O)c3ccc(Cl)cc3)cc2)cc1,-43.1%,-27.7%,-35.1%,-9.4%,-38.6%,-30.9%
